# In all, about 68,000 sequences were measured (“fluorescence intensity (a.u.)”: median about 9,100, highest 2% from about 16,000 on). The list comes from a sample in which the highest values are over-represented; it also holds similar and randomly drawn sequences.
# Biological target: OsWRKY34 (Oryza sativa, UniProt Q0JBA9 1-250)
# Test: protein-binding microarray (RPBM); PBS, 2% BSA, 51.3 ng/ul salmon testes DNA, 50 uM zinc acetate, 200 nM TF, 25 C, 1 h; high values mean tight binding
# Conditions: protein: recombinant; tags: N-terminal polyhistidine and DsRed monomer fusion (pET32a); label: CyDye5-dUTP incorporated in the synthesized complementary strand; 3' TTTTT single-stranded linker to array surface; dsDNA, one strand shown
# Summary of the method: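 Binding signal here means per-feature fluorescence intensity in arbitrary units. The values were read on an Axon 4000B scanner after a custom Agilent array, double-stranded by primer extension with Cy5-dUTP, was incubated with 200 nM protein at 25 °C for 1 h in PBS with 2% BSA, salmon testes DNA and 50 µM zinc acetate, then washed. The proteins were transcription factors with an N-terminal polyhistidine tag and DsRed, expressed in E. coli BL21-CodonPlus and purified on Ni–NTA.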
# Chain of OsWRKY34 (Q0JBA9 entry or part of it): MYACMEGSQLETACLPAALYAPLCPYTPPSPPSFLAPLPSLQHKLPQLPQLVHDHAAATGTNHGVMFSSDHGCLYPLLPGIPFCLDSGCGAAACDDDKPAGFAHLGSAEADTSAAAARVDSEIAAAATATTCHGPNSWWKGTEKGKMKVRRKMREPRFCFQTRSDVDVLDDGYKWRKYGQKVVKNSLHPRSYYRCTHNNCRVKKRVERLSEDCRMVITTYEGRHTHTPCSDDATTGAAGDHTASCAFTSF
row,Sequence,binding signal
1,GCATCGACCGCGCGCGTATACGTTAACGCTCACCTTTGTTCGGAGTCACCTAGTGCAG,9420 fluorescence intensity (a.u.)
2,CTTCTGCTTGGTGTGTTGTGTGTTTTACCTTGAGTTATCTCGGAGTCACCTAGTGCAG,8480 fluorescence intensity (a.u.)
3,GTTGACTTTTTTTAAAATATGTTTGACCGTTCATATTATTCGGAGTCACCTAGTGCAG,8770 fluorescence intensity (a.u.)
4,GTGGAGGTCGGGGTCGGGGAGGATGAGGAGGAGGGTGTGGCGGAGTCACCTAGTGCAG,10100 fluorescence intensity (a.u.)
5,ATCATCGTTCACCCGCATTTCATCTACTTCAATCTACATTCGGAGTCACCTAGTGCAG,9810 fluorescence intensity (a.u.)
6,GTTTATTTGGGTTCTCTTATGTGTTGGTGTGTCGATGACCCGGAGTCACCTAGTGCAG,8940 fluorescence intensity (a.u.)
7,GTCCTTAACGACGTCGTTGACTTTTCACATAACATTATACCGGAGTCACCTAGTGCAG,17300 fluorescence intensity (a.u.)
8,CTGAAGTGAGGGAGGGGAGGAGGTGGTGGTGGTGGGGAAGCGGAGTCACCTAGTGCAG,15600 fluorescence intensity (a.u.)
9,GTTGGTTTTTACATTTGTTTGCTCGAGTCATATATGTCGTCGGAGTCACCTAGTGCAG,9010 fluorescence intensity (a.u.)
10,TTCCGCGTCAACCACCACCGCGCCGGCGTGCGCCTCCGCGCGGAGTCACCTAGTGCAG,10300 fluorescence intensity (a.u.)
11,CCTCTCTGATTCGTCACCGCCACCGCCGCGTCGTCCCGCGCGGAGTCACCTAGTGCAG,9730 fluorescence intensity (a.u.)
12,GCCACGAGTTCCACGGCCGCGGCGTCGTCGTCGTCGTCGTCGGAGTCACCTAGTGCAG,8090 fluorescence intensity (a.u.)
13,GCCGGAGTCCATCGCCCTACATTGCCCACCAACCGCACGCCGGAGTCACCTAGTGCAG,10200 fluorescence intensity (a.u.)
14,CCCCAATGAATCATAGGCTCAACCTGCTCCTGCTGCAACACGGAGTCACCTAGTGCAG,8040 fluorescence intensity (a.u.)
15,GTGTGTGGGTGGTGGTATATTTTTTTTCTTTCTCTTGGTTCGGAGTCACCTAGTGCAG,12800 fluorescence intensity (a.u.)
16,GCGGAGGTGGTGTGGGTGGGTGAGTGAGTGAGGAGTGATGCGGAGTCACCTAGTGCAG,17400 fluorescence intensity (a.u.)
17,CTAAAAGTCAATCCACGCCACCATCGATCTCTCTATCCAACGGAGTCACCTAGTGCAG,9440 fluorescence intensity (a.u.)
18,TGTTTTGGCTTTGGTCCCTTGCTTTTCTTTGGAGGTTGGACGGAGTCACCTAGTGCAG,10400 fluorescence intensity (a.u.)
19,TCGCGTCGCGTTTCGACCTCGCGCTCTGGGTCTGGGTGTCCGGAGTCACCTAGTGCAG,8330 fluorescence intensity (a.u.)
20,GTGTGTGTTTTTGCAAAAGTTTTCTATAGAAAAGTTACATCGGAGTCACCTAGTGCAG,8210 fluorescence intensity (a.u.)
21,CTGGCCGCCATCTCCGCCAATCTCGCTGAATCGGACGCCACGGAGTCACCTAGTGCAG,8460 fluorescence intensity (a.u.)
22,GTGGTCCAATCACCCTTTGACCCTTCGCCTCCGTGGCGCCCGGAGTCACCTAGTGCAG,8500 fluorescence intensity (a.u.)
23,ATCTTAAGCTGTCCTTTTTCATGCCGAGTCAGAGTTTCATCGGAGTCACCTAGTGCAG,9130 fluorescence intensity (a.u.)
24,CTTCTTCTTCTTCTTCTTCTTGGTCCGGAGAGAGTAGAGACGGAGTCACCTAGTGCAG,8090 fluorescence intensity (a.u.)

row,Sequence,binding signal
1,CATGCGGGGCGCGGGCGGCGGTGCAGGGCGGGGTGCGGCCCGGAGTCACCTAGTGCAG,8730 fluorescence intensity (a.u.)
2,TGGAAGTCTGGAAGGCGCTGTACCTTCGTCTCGCCCGTCACGGAGTCACCTAGTGCAG,8650 fluorescence intensity (a.u.)
3,GTACATACCCGTATTATTTATCTGTCGCTATGTAGGATTTCGGAGTCACCTAGTGCAG,10500 fluorescence intensity (a.u.)
4,TTGGATCGTTTGCTTTTCTTTGCCTTTCTTTTGGATTTCTCGGAGTCACCTAGTGCAG,11700 fluorescence intensity (a.u.)
5,TCAAAATGTTCGACACCGTTGACTTTTTAACACATGTTTGCGGAGTCACCTAGTGCAG,14400 fluorescence intensity (a.u.)
6,CTTGGTGGTTCTTTTCTTCTTCTAGATTTATCCCCATTTTCGGAGTCACCTAGTGCAG,16700 fluorescence intensity (a.u.)
7,GTTGTGGGTTTTCGTATTTAATGTTTGACTGTCTATTTTACGGAGTCACCTAGTGCAG,17300 fluorescence intensity (a.u.)
8,CTTCTTTCTCAATATGTGATTTTCTTTCCTTAATCTCGTTCGGAGTCACCTAGTGCAG,8680 fluorescence intensity (a.u.)
9,TATGGGTAGGTTCTTGTTCTATGGGGCAGGGGTCTTAAAGCGGAGTCACCTAGTGCAG,17100 fluorescence intensity (a.u.)
10,TAGCTCGGATTCTGCCCCTAATCCCGCCGTCCGCCTCCGCCGGAGTCACCTAGTGCAG,8490 fluorescence intensity (a.u.)
11,CATCTGTTTCTGAATATTTGACGCCGTTGACTTTTTAAAACGGAGTCACCTAGTGCAG,19600 fluorescence intensity (a.u.)
12,GGAGAAAAAGGGGAGGGAGGGAGATGATGACGTGTAGGGGCGGAGTCACCTAGTGCAG,8550 fluorescence intensity (a.u.)
13,CGTGTGGTTGATTGTGTGTGCGAGCCGAATGCTGCCTACTCGGAGTCACCTAGTGCAG,9260 fluorescence intensity (a.u.)
14,TATTTGACTTCCGGCTTTTGTTTCCTTGATACTTTACTCTCGGAGTCACCTAGTGCAG,9780 fluorescence intensity (a.u.)
15,TCTGTCTATCCTTTGTAAAGTCACTTGCCCTTGCATTACTCGGAGTCACCTAGTGCAG,16500 fluorescence intensity (a.u.)
16,CTTGGGTTGGGCGGGAACTTGGGGAGGAATTATGGACTATCGGAGTCACCTAGTGCAG,16800 fluorescence intensity (a.u.)
17,CGATCCCACCGACTCCCGGCCACCTCTGCTTCCCCGGCGACGGAGTCACCTAGTGCAG,9140 fluorescence intensity (a.u.)
18,CCGCCGCTTCCTCGCCACCGCCGCTGCCGCCGCCACTTCCCGGAGTCACCTAGTGCAG,19400 fluorescence intensity (a.u.)
19,CCCACACTTCTCCCGTTCTCCTGGAGGAAGACGACACCCACGGAGTCACCTAGTGCAG,8150 fluorescence intensity (a.u.)
20,AGCAGATGGAGTATATCTTTAGCTAATTAAGCTATAGCTACGGAGTCACCTAGTGCAG,23000 fluorescence intensity (a.u.)
21,TCGTCGTGTTCGTGTTTTTTTTCTTCCAATCTGCGCGCGTCGGAGTCACCTAGTGCAG,8990 fluorescence intensity (a.u.)
22,TGTTGTTGACTTTTAAACACATGTTTGATCATTTGTCTTACGGAGTCACCTAGTGCAG,14600 fluorescence intensity (a.u.)
23,TCTCGATCTCCCCGCCTATTTATGCTCGTCTCGTCACCCGCGGAGTCACCTAGTGCAG,8140 fluorescence intensity (a.u.)

# Reference: paper PMC7819943, “Rice protein-binding microarrays: a tool to detect cis-acting elements near promoter regions in rice”
